According to PMC7862700, “An all-to-all approach to the identification of sequence-specific readers for epigenetic DNA modifications on cytosine”:

Columns and labels:
Assay in all cases: DAPPL (digital affinity profiling via proximity ligation, sequencing); 10 mM Tris-HCl pH 7.5, 50 mM NaCl, 1 mM DTT, 4% glycerol, room temperature, 30 min; GST-TFs on glutathione beads, 16-mer random dsDNA library, 0.1% formaldehyde crosslink after washing; high values mean tight binding
Conditions in all cases: protein: recombinant; tags: N-terminal GST; dsDNA, one strand shown
FLI1 = target: T1, FLI1 (Homo sapiens, UniProt Q01543 1-452)
T1 sequence: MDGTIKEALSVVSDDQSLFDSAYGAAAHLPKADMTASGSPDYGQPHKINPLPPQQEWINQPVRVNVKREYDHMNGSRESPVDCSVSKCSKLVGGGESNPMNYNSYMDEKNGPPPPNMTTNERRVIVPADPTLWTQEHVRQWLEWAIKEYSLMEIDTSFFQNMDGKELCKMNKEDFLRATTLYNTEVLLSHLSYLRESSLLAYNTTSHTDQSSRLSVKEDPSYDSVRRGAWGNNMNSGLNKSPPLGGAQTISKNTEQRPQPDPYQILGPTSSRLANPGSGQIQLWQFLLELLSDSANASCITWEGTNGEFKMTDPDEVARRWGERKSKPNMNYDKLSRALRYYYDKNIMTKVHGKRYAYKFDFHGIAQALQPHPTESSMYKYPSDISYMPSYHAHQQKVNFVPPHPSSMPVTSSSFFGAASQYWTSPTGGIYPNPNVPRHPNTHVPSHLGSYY
Outline: (§1)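 Human transcription factors fused to GST were expressed in yeast, captured on glutathione beads, given DNA barcodes and pooled with a GST-only negative control. Pools were incubated with 200 nmole of a 16-mer random double-stranded DNA library in Tris/NaCl/DTT/glycerol buffer at room temperature for 30 min. They were then washed, crosslinked with 0.1% formaldehyde, proximity-ligated (BsaI/T4 ligase, 1 h, 37 °C), PCR-amplified and sequenced on an Illumina NextSeq500. Binding signal is each 6-mer's read frequency for a factor divided by its frequency for the GST control.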

ELK1 = target: T2, ELK1 (Homo sapiens, UniProt P19419 1-428)
T2 sequence: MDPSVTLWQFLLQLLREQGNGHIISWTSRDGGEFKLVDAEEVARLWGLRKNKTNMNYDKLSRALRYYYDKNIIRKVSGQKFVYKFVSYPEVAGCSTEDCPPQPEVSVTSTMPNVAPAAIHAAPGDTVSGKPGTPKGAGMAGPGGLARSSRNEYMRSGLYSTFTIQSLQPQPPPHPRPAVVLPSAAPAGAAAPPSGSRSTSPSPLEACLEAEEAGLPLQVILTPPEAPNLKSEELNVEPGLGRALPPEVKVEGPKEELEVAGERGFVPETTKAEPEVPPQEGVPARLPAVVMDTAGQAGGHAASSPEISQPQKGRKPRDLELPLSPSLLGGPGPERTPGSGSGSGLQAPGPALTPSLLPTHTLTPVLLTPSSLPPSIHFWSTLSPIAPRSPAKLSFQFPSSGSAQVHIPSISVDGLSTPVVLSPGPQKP
Outline: as §1

GABPA = target: T3, GABPA (Homo sapiens, UniProt Q06546 1-454)
T3 sequence: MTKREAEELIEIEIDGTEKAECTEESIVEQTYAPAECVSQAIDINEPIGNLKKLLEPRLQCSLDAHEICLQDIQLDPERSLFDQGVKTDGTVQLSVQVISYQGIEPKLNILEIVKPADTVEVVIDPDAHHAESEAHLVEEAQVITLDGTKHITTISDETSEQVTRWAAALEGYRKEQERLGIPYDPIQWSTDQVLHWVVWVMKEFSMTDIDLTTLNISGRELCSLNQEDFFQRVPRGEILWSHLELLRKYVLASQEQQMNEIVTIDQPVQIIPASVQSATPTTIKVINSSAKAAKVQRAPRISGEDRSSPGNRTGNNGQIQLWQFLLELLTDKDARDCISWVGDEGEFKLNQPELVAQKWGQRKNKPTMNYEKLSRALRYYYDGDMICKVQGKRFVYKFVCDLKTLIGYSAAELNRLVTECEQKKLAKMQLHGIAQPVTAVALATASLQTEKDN
Outline: as §1

ERG = target: T4, ERG (Homo sapiens, UniProt P11308 1-479)
T4 sequence: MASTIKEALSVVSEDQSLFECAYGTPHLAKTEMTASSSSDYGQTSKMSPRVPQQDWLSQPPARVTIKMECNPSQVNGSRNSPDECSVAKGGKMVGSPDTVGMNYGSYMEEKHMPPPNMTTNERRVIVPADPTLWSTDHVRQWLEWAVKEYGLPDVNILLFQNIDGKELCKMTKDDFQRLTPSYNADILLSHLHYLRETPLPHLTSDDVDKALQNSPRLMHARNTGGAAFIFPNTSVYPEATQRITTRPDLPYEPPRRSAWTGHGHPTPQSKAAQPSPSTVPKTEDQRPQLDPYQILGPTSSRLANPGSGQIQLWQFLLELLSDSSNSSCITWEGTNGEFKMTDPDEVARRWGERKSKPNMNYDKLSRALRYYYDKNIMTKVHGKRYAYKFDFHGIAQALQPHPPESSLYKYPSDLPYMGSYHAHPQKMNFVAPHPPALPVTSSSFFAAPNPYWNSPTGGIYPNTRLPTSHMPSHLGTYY
Outline: as §1

ELF1 = ELF1 (Homo sapiens, UniProt P32519 1-619)
ELF1, sequence (P32519 whole entry): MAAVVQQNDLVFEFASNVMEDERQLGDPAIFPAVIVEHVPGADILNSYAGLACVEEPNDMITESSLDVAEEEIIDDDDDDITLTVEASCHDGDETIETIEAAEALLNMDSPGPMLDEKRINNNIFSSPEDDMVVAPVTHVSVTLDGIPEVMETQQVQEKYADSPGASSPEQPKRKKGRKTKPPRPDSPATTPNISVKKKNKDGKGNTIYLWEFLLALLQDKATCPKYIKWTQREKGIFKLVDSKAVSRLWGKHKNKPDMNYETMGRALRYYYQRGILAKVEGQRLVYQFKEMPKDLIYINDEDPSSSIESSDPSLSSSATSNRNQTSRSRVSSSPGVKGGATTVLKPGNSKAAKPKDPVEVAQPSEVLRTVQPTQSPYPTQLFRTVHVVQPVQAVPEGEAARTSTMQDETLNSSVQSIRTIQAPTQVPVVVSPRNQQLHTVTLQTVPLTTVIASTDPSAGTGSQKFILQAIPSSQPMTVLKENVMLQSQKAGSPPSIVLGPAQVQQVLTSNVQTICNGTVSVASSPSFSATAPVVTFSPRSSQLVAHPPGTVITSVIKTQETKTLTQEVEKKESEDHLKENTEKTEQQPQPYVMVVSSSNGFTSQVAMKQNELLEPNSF
Outline: as §1

EHF = target: T5, EHF (Homo sapiens, UniProt Q9NZC4 1-300)
T5 sequence: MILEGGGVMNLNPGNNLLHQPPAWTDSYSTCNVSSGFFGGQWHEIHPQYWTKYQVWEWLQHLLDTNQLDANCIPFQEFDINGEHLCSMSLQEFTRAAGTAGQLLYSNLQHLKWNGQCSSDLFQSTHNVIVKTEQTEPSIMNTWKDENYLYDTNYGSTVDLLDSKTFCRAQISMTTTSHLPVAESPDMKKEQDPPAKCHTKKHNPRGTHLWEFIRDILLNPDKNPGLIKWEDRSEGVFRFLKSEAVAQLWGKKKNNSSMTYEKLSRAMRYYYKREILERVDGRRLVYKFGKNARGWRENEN
Outline: as §1

SPI1 = SPI1 (Homo sapiens, UniProt P17947 1-270)
Outline: as §1

SPIB = SPIB (Homo sapiens, UniProt Q01892 1-262)
SPIB, sequence (Q01892 whole entry): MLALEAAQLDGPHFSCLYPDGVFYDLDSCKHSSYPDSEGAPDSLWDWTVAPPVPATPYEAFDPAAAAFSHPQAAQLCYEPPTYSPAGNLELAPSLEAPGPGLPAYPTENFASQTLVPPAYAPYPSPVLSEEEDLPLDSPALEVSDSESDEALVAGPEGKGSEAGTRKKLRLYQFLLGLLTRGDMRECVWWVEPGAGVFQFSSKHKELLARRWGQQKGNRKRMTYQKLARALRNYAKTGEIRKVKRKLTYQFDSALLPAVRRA
Outline: as §1

ELK3 = target: T6, ELK3 (Homo sapiens, UniProt P41970 1-407)
T6 sequence: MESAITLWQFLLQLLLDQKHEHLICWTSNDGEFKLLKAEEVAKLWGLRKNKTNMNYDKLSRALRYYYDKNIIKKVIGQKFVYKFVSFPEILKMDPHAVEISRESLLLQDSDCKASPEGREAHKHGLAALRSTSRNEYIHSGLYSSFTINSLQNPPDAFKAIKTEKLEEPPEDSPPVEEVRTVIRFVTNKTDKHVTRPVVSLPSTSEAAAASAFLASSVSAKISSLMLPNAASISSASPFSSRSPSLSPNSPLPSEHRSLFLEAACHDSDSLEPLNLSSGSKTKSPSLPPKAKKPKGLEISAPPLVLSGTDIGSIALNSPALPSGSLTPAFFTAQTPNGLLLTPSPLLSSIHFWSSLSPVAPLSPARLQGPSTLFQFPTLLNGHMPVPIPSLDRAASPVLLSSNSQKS
Outline: as §1

Sequence | binding signal (FLI1) | binding signal (ELK1) | binding signal (GABPA) | binding signal (ERG) | binding signal (ELF1) | binding signal (EHF) | binding signal (SPI1) | binding signal (SPIB) | binding signal (ELK3)
AATAGC | 1.17 fold enrichment (6-mer frequency, TF over GST control) | 1.14 fold enrichment (6-mer frequency, TF over GST control) | 1.17 fold enrichment (6-mer frequency, TF over GST control) | 1.12 fold enrichment (6-mer frequency, TF over GST control) | 1.09 fold enrichment (6-mer frequency, TF over GST control) | 1.23 fold enrichment (6-mer frequency, TF over GST control) | 1.15 fold enrichment (6-mer frequency, TF over GST control) | 1.16 fold enrichment (6-mer frequency, TF over GST control) | 1.1 fold enrichment (6-mer frequency, TF over GST control)
TTAAGC | 1.18 fold enrichment (6-mer frequency, TF over GST control) | 1.18 fold enrichment (6-mer frequency, TF over GST control) | 1.24 fold enrichment (6-mer frequency, TF over GST control) | 1.15 fold enrichment (6-mer frequency, TF over GST control) | 1.18 fold enrichment (6-mer frequency, TF over GST control) | 1.13 fold enrichment (6-mer frequency, TF over GST control) | 1.1 fold enrichment (6-mer frequency, TF over GST control) | 1.08 fold enrichment (6-mer frequency, TF over GST control) | 1.18 fold enrichment (6-mer frequency, TF over GST control)
TGGTTT | 1.6 fold enrichment (6-mer frequency, TF over GST control) | 1.44 fold enrichment (6-mer frequency, TF over GST control) | 1.55 fold enrichment (6-mer frequency, TF over GST control) | 1.51 fold enrichment (6-mer frequency, TF over GST control) | 1.58 fold enrichment (6-mer frequency, TF over GST control) | 1.48 fold enrichment (6-mer frequency, TF over GST control) | 1.66 fold enrichment (6-mer frequency, TF over GST control) | 1.43 fold enrichment (6-mer frequency, TF over GST control) | 1.6 fold enrichment (6-mer frequency, TF over GST control)
TGATCT | 1.21 fold enrichment (6-mer frequency, TF over GST control) | 1.33 fold enrichment (6-mer frequency, TF over GST control) | 1.18 fold enrichment (6-mer frequency, TF over GST control) | 1.22 fold enrichment (6-mer frequency, TF over GST control) | 1.18 fold enrichment (6-mer frequency, TF over GST control) | 1.22 fold enrichment (6-mer frequency, TF over GST control) | 1.15 fold enrichment (6-mer frequency, TF over GST control) | 1.28 fold enrichment (6-mer frequency, TF over GST control) | 1.23 fold enrichment (6-mer frequency, TF over GST control)
ACAAAT | 1.09 fold enrichment (6-mer frequency, TF over GST control) | 1.18 fold enrichment (6-mer frequency, TF over GST control) | 1.12 fold enrichment (6-mer frequency, TF over GST control) | 1.15 fold enrichment (6-mer frequency, TF over GST control) | 1.15 fold enrichment (6-mer frequency, TF over GST control) | 1.19 fold enrichment (6-mer frequency, TF over GST control) | 1.17 fold enrichment (6-mer frequency, TF over GST control) | 1.11 fold enrichment (6-mer frequency, TF over GST control) | 1.14 fold enrichment (6-mer frequency, TF over GST control)
ACGAAA | 1.2 fold enrichment (6-mer frequency, TF over GST control) | 1.12 fold enrichment (6-mer frequency, TF over GST control) | 1.15 fold enrichment (6-mer frequency, TF over GST control) | 1.14 fold enrichment (6-mer frequency, TF over GST control) | 1.13 fold enrichment (6-mer frequency, TF over GST control) | 1.19 fold enrichment (6-mer frequency, TF over GST control) | 1.14 fold enrichment (6-mer frequency, TF over GST control) | 1.16 fold enrichment (6-mer frequency, TF over GST control) | 1.07 fold enrichment (6-mer frequency, TF over GST control)
TCTCCT | 1.45 fold enrichment (6-mer frequency, TF over GST control) | 1.41 fold enrichment (6-mer frequency, TF over GST control) | 1.53 fold enrichment (6-mer frequency, TF over GST control) | 1.37 fold enrichment (6-mer frequency, TF over GST control) | 1.38 fold enrichment (6-mer frequency, TF over GST control) | 1.43 fold enrichment (6-mer frequency, TF over GST control) | 1.6 fold enrichment (6-mer frequency, TF over GST control) | 1.4 fold enrichment (6-mer frequency, TF over GST control) | 1.46 fold enrichment (6-mer frequency, TF over GST control)
CTCTCA | 1.49 fold enrichment (6-mer frequency, TF over GST control) | 1.47 fold enrichment (6-mer frequency, TF over GST control) | 1.52 fold enrichment (6-mer frequency, TF over GST control) | 1.36 fold enrichment (6-mer frequency, TF over GST control) | 1.38 fold enrichment (6-mer frequency, TF over GST control) | 1.36 fold enrichment (6-mer frequency, TF over GST control) | 1.38 fold enrichment (6-mer frequency, TF over GST control) | 1.44 fold enrichment (6-mer frequency, TF over GST control) | 1.57 fold enrichment (6-mer frequency, TF over GST control)
